# GIRK2 act – Activators of human GIRK2-containing channels; P48051; activation (% efficacy), % for hits at 37.5 µM; HEK293 GIRK2/NPY4 cells, thallium flux fluorescence; 34,000 tested, under 10 active;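 active = primary screen hit, no activity in plain HEK293 cells, and in GIRK2-only cells above 5% efficacy rising with concentration; inactive = the rest, including fluorescent compounds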;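 note: efficacy is normalized control-subtracted fluorescence 15 s after thallium addition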
# Target sequence (P48051 whole entry, looked up): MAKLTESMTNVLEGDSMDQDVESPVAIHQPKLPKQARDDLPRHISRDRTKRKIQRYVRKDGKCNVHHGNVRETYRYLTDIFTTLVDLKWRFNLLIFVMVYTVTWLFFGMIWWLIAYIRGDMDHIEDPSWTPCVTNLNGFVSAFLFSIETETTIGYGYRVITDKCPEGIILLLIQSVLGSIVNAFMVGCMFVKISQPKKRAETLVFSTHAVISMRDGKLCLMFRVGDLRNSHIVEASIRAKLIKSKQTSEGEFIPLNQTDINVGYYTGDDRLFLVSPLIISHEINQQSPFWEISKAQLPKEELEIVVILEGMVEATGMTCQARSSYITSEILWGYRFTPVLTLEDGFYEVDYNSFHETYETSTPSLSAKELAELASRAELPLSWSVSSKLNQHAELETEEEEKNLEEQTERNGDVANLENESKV
# AMPAR-TARP mod – modulators of AMPA receptor GluA2-stargazin complexes; O88602+P19491; HEK293 GluA2+stargazin, membrane potential dye (FDSS), glutamate EC50; hits were called plate by plate, in both directions; calls only at 30 µM; 3.5% of 40,000 active; AID 1259245;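 active = any of four per-well response measures lying three or more SD from its plate-wide compound average, in either direction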
# * = called active by the depositor; i = inactive; . = no result given; + = active, no number; [ ] = another dose, or the depositor's remark. Shown is part of a subset that was picked to be rich in hits.
SMILES,GIRK2 act,AMPAR-TARP mod
COc1nn(C)cc1C(=O)Nc1ccc2c(c1)N(C(=O)c1ccco1)CC2,i,+
Cc1ccsc1C(O)CNC(=O)Cc1ccccc1Cl (centres undefined),i,i
Cc1nnc2ccc(N3CCN(S(=O)(=O)c4ccccc4Cl)CC3)nn12,i,+
OCc1nc2ccccc2n1Cc1c(F)cccc1Cl,.,i
COC(=O)Cn1c(=O)c2c(nc(-n3nc(C)cc3C)n2C(C)C)n(C)c1=O,i,i
CC1(C)Cc2cccc(OCCCS(=O)(=O)NC3CCCC3)c2O1,i,.
CCOc1cccc2sc(NC(=O)c3cc(C)nn3CC)nc12,.,+
CCSc1ccccc1C(=O)N1CCN(c2ncnc3c2nnn3-c2ccc(C)cc2)CC1,.,i
Cc1nnsc1C(=O)Nc1ccc2c(c1)N(C(=O)c1ccco1)CC2,i,+
CCc1ccc(NC(=O)C(=O)Nc2ccc([N+](=O)[O-])cc2)cc1,.,i
CN1CCN(NC(=O)C(=O)NC2CC2)CC1,.,i
CCc1nc(N2CCN(C)CC2)c2oc3ccccc3c2n1,i,+
COc1ccc(CCC(=O)Nc2ccc(N3CCCCC3=O)c(OC)c2)cc1,i,i
C=CCNC(=O)Nc1nc(C(=O)OCC)cs1,i,i
O=C(Nc1cc(-c2ccco2)nn1-c1nc2c(c(=O)[nH]1)CCC2)C1CC1,i,+
Cn1cccc1C(CNC(=O)C(=O)NC1CCCC1)N1CCCC1 (centres undefined),i,i
CCN1CCN(c2nc3c(c(=O)[nH]c(=O)n3C)n2CC(O)COc2ccc(Cl)cc2)CC1 (centres undefined),.,+
CSc1cccc(NC(=O)NCCNc2nc(C)cc(N(C)C)n2)c1,i,i
Cc1ccc(Nc2ccc(NC(=O)c3sc(C)nc3C)cc2)nn1,i,i
Cn1c(=O)c2c(nc(N3CCOCC3)n2CCSc2nnnn2-c2ccccc2)n(C)c1=O,.,i
COc1ccc(-c2ccc(C)c(NC(=O)C(F)(F)F)c2)nn1,i,i
Cc1ccc(-n2nc3c(c2-n2cccc2)CN(C(=O)c2ccno2)C3)cc1C,i,i
CCOC(=O)c1ccc(N2C(=S)N(c3ccccc3)C3CS(=O)(=O)CC32)cc1 (centres undefined),i,i
CC(=O)c1ccc(NC(=O)CSc2c(C)cnc3c2c(=O)n(C)c(=O)n3C)cc1,i,i
Cc1cc(-c2nnc(NC(=O)c3cccc(N4C(=O)CCC4=O)c3)o2)nn1C,i,i
SMILES,GIRK2 act,AMPAR-TARP mod
Cn1cc(C(=O)N2CCCC2)cc(NC(=O)CCc2ccccc2)c1=O,.,i
CC(C)S(=O)(=O)c1ccc(C(=O)Nc2nc3c(s2)CSc2ccccc2-3)cc1,i,i
CCOC(=O)N1CCc2nc(NC(=O)c3cccs3)sc2C1,i,i
O=C(NCCCn1cccc1)c1ccccc1,i,+
Cc1ccc(S(=O)(=O)Nc2ccccc2C(=O)Nc2ccc(C)cc2C(=O)c2ccccc2)cc1,.,i
O=C(Cn1cnc(-c2ccccc2)cc1=O)NCCC(c1ccccc1)c1ccccc1,i,i
COc1ccc(-c2cc(C(=O)Nc3ccc(F)cc3F)c3ccccc3n2)c(OC)c1,.,i
O=C(NC1CCCC(O)C1)c1ccccc1Br (centres undefined),i,i
CCc1nc2ccccc2n1CCOc1ccccc1,.,i
COc1cccc(C(=O)Nc2nnc(-c3ccc(C)c(C)c3)o2)c1,i,i
Cc1ccc(S(=O)(=O)N2CCCc3ccc(NS(=O)(=O)c4cc(C)ccc4C)cc32)cc1,i,i
O=S(=O)(NCCC(O)c1cccs1)c1cccc(C(F)(F)F)c1 (centres undefined),i,i
CC(C)NC(=O)Cn1cc(-c2nc(-c3cnccn3)no2)ccc1=O,i,i
COc1ccccc1CNC(=O)CCc1csc(NC(=O)c2ccc(Cl)cc2)n1,i,+
COCCNC(=O)Cc1ccc(NC(=O)c2ccc(OC)c(OC)c2OC)cc1,i,i
CCCNC(=O)Cn1nc2c(c1NC(=O)C1(c3ccc(Cl)cc3)CCCC1)CSC2,i,i
COc1ccc(S(=O)(=O)CC(=O)Nc2cccc(Br)c2)cc1,i,+
CCN1CCN(c2nc3c(c(=O)[nH]c(=O)n3C)n2CCCOc2ccccc2)CC1,.,+
COc1ccccc1Nc1nc(N2CCOCC2)c2ccccc2n1,.,+
O=S(=O)(NCCC(O)c1cccs1)c1ccc(OC(F)(F)F)cc1 (centres undefined),i,+
O=C(NCc1cccc2ccccc12)N(CCc1ccccc1)Cc1ccccn1,i,+
O=C(Nc1ccc(C(F)(F)F)cc1)c1ccc(S(=O)(=O)NCCc2ccccc2)o1,i,i
CS(=O)(=O)N1CCC(C(=O)NCCn2ncc3c(N4CCCC4)ncnc32)CC1,.,i
O=C(Nc1sc2ccccc2c(=O)c1-c1ccc(Br)cc1)c1ccco1,i,i
O=C1CS/C(=N/N=C2\NC(=O)C(CC(=O)c3ccc(F)cc3)S2)N1 (centres undefined),.,i
SMILES,GIRK2 act,AMPAR-TARP mod
Cc1cc(N2CCN(CC#N)CC2)n2nc(C(F)(F)F)c(-c3ccccc3)c2n1,i,i
CCOc1ccccc1C(=O)N1CCN(c2ncnc3c2nnn3-c2ccc(OC)cc2)CC1,.,+
C#CCn1c(=O)c2c(N3CCN(C(=O)c4ccco4)CC3)ccnc2n(C)c1=O,.,i
O=[N+]([O-])c1ccc(O)c(/C=C/c2ccc3cccc(O)c3n2)c1,.,i
COc1ccc(C(CNC(=O)c2cccc([N+](=O)[O-])c2C)N2CCOCC2)cc1 (centres undefined),.,+
Cc1cc(NC(=O)c2ccc(N3CCCCC3)nn2)on1,i,+
Cc1cc(NCCN(C)C)n2nc(C(F)(F)F)c(-c3ccccc3)c2n1,i,i
CC(C(=O)Nc1cc(Cl)ccc1O)N1C(=O)c2ccccc2S1(=O)=O (centres undefined),i,+
CCC(CC)C(=O)Nc1cc(C)nn1-c1nc2c(cnn2-c2cccc(C)c2)c(=O)[nH]1,i,+
Cc1ccc(CNC(=O)c2cnc3c(c(C)nn3-c3ccc(F)cc3)c2Cl)cc1,i,i
CCCn1c(C2CC(=O)N(c3ccc(C)c(Cl)c3)C2)nc2ccccc21 (centres undefined),.,i
O=C(CCc1csc(NC(=O)c2ccc(F)cc2)n1)NCC1CCCCC1,i,i
COc1cn(CC(=O)NCc2ccc(F)cc2)c(CSc2nnnn2C)cc1=O,i,i
CC(C)(C)NC(=O)NCCC1CCCCN1S(=O)(=O)c1ccccc1 (centres undefined),.,+
CCCCOC(=O)CCc1nc2ccccc2[nH]c1=O,.,i
COc1cccc(OCCn2c(CN3CCCCC3)nc3ccccc32)c1,.,i
O=C(Nc1ccccc1[N+](=O)[O-])C1CCCN(c2ccc(-c3ccccc3)nn2)C1 (centres undefined),i,+
Nc1nc2ccc(OC(F)(F)F)cc2s1,i,+
